Laboratory results: publication PMC4336329 (PLoS ONE, 2015)
Hit rate of the full screen: of about 310,000 compounds, about 14,000 (4.5%) showed an effect of 50% or more. Effects have a minus sign here. For the sample, strong results were picked, then their nearest neighbours and some compounds at random.

These molecules were tested against human ether-à-go-go-related gene (hERG) potassium channel (human, UniProt Q12809) (assay: primary screen, population patch clamp on CHO cells stably expressing hERG; higher = less effect of the substance).
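Note: peak tail current of the secondary pulse compared with the same well before compound.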

human ether-à-go-go-related gene (hERG) potassium channel, sequence (Q12809 whole entry, looked up): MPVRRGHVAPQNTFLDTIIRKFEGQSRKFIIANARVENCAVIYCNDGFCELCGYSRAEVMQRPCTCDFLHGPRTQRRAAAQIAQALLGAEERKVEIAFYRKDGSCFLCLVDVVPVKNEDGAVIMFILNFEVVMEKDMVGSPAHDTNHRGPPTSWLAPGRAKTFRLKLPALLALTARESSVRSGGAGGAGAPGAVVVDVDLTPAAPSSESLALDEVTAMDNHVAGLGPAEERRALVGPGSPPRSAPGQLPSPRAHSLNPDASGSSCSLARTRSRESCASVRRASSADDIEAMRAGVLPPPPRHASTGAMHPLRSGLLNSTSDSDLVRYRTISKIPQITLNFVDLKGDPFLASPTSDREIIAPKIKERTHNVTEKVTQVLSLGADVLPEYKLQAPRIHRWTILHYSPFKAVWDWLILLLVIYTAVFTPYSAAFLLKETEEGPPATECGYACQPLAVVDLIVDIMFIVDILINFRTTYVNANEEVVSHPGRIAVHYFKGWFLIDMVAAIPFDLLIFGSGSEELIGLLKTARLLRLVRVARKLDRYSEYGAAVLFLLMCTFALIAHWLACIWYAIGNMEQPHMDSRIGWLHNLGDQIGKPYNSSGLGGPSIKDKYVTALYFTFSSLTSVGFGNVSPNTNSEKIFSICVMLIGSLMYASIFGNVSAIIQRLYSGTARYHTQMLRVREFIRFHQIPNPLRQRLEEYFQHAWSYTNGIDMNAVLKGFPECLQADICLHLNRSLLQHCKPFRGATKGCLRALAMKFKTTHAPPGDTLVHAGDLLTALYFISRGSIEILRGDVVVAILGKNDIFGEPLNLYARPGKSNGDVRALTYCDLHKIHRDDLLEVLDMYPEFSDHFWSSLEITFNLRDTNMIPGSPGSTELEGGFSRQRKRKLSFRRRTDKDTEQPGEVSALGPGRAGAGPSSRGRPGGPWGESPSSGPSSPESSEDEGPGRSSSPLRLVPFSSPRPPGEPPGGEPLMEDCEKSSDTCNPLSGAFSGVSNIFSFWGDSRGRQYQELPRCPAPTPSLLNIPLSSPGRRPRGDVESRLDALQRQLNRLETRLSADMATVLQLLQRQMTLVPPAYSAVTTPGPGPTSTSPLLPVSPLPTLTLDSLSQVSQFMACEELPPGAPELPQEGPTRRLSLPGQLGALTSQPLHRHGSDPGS

Going from `COc1cccc(NC(=O)c2cn(C)c(=O)c3cc(OC)c(OC)cc23)c1` to `COc1cc(Nc2nc3ccccc3nc2NS(=O)(=O)c2ccc([N+](=O)[O-])cc2)cc(OC)c1OC`, the “hERG current change (%, negative = inhibition) at 10uM” value falls from 6.54% to -30.4%.

Compared with `Fc1ccc(N2N=C(c3cccs3)CC2c2ccccc2)cc1` (stereo not shown), `O=C1/C(=C/c2ccccc2F)SC(=S)N1CC(=O)N1CCCCC1c1cccnc1` (stereo not shown) is lower in “hERG current change (%, negative = inhibition) at 10uM” value: 8.89% for the first, 1.73% for the second.

First: COc1ccc(CC(=O)NC(C)c2nnc(SCCOc3ccc(OC)cc3)n2C)cc1 (stereo not shown)
Second: COC(CNC(=O)CC1C(=O)N(Cc2ccccc2)C(C)c2nc3ccccc3n21)OC (stereo not shown)
The “hERG current change (%, negative = inhibition) at 10uM” value of the first is lower: -11.2% for the first, 9.2% for the second.

First: O=C(O)CCn1c(=S)n(CCC(=O)O)c2ccccc21
Second: CCCS(=O)(=O)N1CCN(Cc2ccc([N+](=O)[O-])cc2)CC1.O=C(O)C(=O)O
The “hERG current change (%, negative = inhibition) at 10uM” value of the first is higher: -1.59% for the first, -51.9% for the second.

Compared with `CCc1ccc(CN2CCN(Cc3ccc(SC)cc3)CC2)cc1.O=C(O)C(=O)O`, `CSc1ccc(CN2CCN(Cc3ccc([N+](=O)[O-])cc3)CC2)cc1.O=C(O)C(=O)O` is lower in “hERG current change (%, negative = inhibition) at 10uM” value: -67.9% for the first, -78.1% for the second.

First: CSc1ccc(CN2CCN(C(=O)c3ccncc3)CC2)cc1
Second: CSc1ccc(CN2CCN(C(=O)Cc3ccccc3)CC2)cc1
The “hERG current change (%, negative = inhibition) at 10uM” value of the first is lower: -21.4% for the first, -12.1% for the second.

Going from `CCN1CCN(Cc2ccc(NC(=O)Nc3ccc(SC)cc3)cc2)CC1` to `CSc1ccc(CN2CCN(C(=O)c3ccc([N+](=O)[O-])cc3)CC2)cc1.O=C(O)C(=O)O`, the “hERG current change (%, negative = inhibition) at 10uM” value falls from -44.5% to -77.2%.

Going from `CS(=O)(=O)N1CCN(Cc2ccc([N+](=O)[O-])cc2)CC1` to `CCS(=O)(=O)N1CCN(Cc2ccc([N+](=O)[O-])cc2)CC1.O=C(O)C(=O)O`, the “hERG current change (%, negative = inhibition) at 10uM” value falls from -23.6% to -44.4%.

First: CCCS(=O)(=O)N1CCN(Cc2ccncc2)CC1.O=C(O)C(=O)O
Second: O=C(C1CCCN(Cc2ccc([N+](=O)[O-])cc2)C1)N1CCCCC1.O=C(O)C(=O)O (stereo not shown)
The “hERG current change (%, negative = inhibition) at 10uM” value of the first is higher: 10.8% for the first, -28.4% for the second.

Compared with `CCCCn1nc(C(=O)N[C@@H](CCSC)c2nc3ccccc3[nH]2)c2ccccc2c1=O`, `CC(=O)Nc1ccc(NC(=O)CC(C)n2ccnc2)cc1` (stereo not shown) is higher in “hERG current change (%, negative = inhibition) at 10uM” value: -28.7% for the first, 7.66% for the second.

Going from `C#CCOc1nc(Nc2cccc([N+](=O)[O-])c2)nc(OCC#C)n1` to `O=C(COc1ccc(S(=O)(=O)N2CCCC2)cc1Cl)N1CCN(c2ccccc2)CC1`, the “hERG current change (%, negative = inhibition) at 10uM” value falls from -10.1% to -15.5%.
